# Assay results published in PubChem BioAssay (EPA / NIEHS).
# Results filed as inconclusive are left out. Calls of active or inactive are those of the source. How the source made its calls: active means hit-call score of the fitted dose curve at least 0.9, where 1 is the maximum; inactive means score below 0.9.
# Read-out: ABC Transporter (ABCB11), ABCB11 (gene 8647)
# Test: CLD_ABCB11_24hr: CellzDirect (CLD) Gene Expression Assay for ABC Transporter (ABCB11) at 24 hours (AID 2283674)
# Experimental: CLD_24hr is a cell-based, multiplexed-readout assay that uses hepatocyte, a human liver primary cell, with measurements taken at 24 hours after chemical dosing in a 96-well plate.CLD_ABCB11_24hr is one of 16 assay component(s) measured or calculated from the CLD_24hr assay. It is designed to make measurements of mRNA induction, a form of inducible reporter, as detected with chemiluminescence signals by Quantitative Nuclease Protection Assay (qNPA) technology.Data from the assay component CLD_ABCB11_24hr was analyzed at the endpoint, CLD_ABCB11_24hr, in the positive analysis fitting direction relative to DMSO as the negative control and baseline of activity. Using a type of inducible reporter, gain-of-signal activity can be used to understand changes in the reporter gene as they relate to the gene ABCB11. Furthermore, this assay endpoint can be referred to as a primary readout. To generalize the intended target to other relatable targets, this assay endpoint is annotated to the transporter intended target family, where subfamily is ABC transporter.
# Human hepatocyte cultures were treated daily for two consecutive days with fresh dosing solutions containing appropriate concentrations of the 320 ToxCast chemicals (chemical identities were blinded to CellzDirect and other ToxCast collaborators), vehicle control (0.2% DMSO), and positive control inducers as summarized in Table 1. Due to the large number of treatment groups and chemicals examined, the ToxCast chemicals were divided into two groups (spanning two independent cultures of hepatocytes from separate donor preparations (Hu778: ToxCast plates 1 and 2; Hu776: ToxCast plates 3 and 4). Each preparation of human hepatocyte cultures was treated with respective vehicle control, medium only control, set of six positive controls/reference chemicals for the five hepatic receptor pathways, and a subset of eight of the ToxCast chemicals (indoxacarb, pyrithiobac-sodium, norflurazon, cyhalofop-butyl, methomyl, thiram, acetochlor, and propiconazole). These replicate data, coupled with internal replicates designed within the blinded ToxCast chemical library, provided additional data to evaluate interindividual differences between hepatocyte preparations and their potential impact on chemical profiles.Cell morphology and integrity were evaluated using phase-contrast microscopy as an indicator of hepatocyte cell health (Tyson & Green, 1987). Cultures for each treatment group (i.e., media, vehicle [0.2% DMSO], positive control inducers [multiple concentrations], and the ToxCast chemicals [multiple concentrations]) were observed and cell morphology was assessed relative to vehicle control cultures at each harvest time point (0, 6, 24, or 48 h). […] Images were evaluated at the conclusion of the study to assess changes in cell integrity and account for the effects of chemical exposure on uncharacteristic changes in concentration-dependent gene expression profiles. The results from these determinations of apparent cytotoxicity were annotated (yes/no) alongside the corresponding qNPA data for reference.At the conclusion of each treatment period, hepatocyte cultures (96-well) were washed with 1 volume of HBSS, lysed by addition of 25 ul ArrayPlate lysis buffer (HTG, Tucson, AZ), and 70 ul/well of Denaturation Oil, denatured by incubation at 95C for 10 min, and frozen at approximately -70C until analysis by nuclease protection assay (qNPA) (Roberts et al., 2007). For qNPA analysis, cell lysates were thawed at 50C for approximately 30 min, qNPA probes were added, and samples were incubated at 95C for 10 min to begin the detection process by denaturing the target RNA, dissociating the duplexes and secondary structure hybridization. At the conclusion of the hybridization period, S1 nuclease reagent was added to each sample to digest all nonprotected nucleotides at 50C for 60-90 min. […]
Compound,outcome,AC50
OB(O)O,inactive,
COC(=O)c1ccc(CNS(C)(=O)=O)cc1S(=O)(=O)NC(=O)Nc1nc(OC)cc(OC)n1,inactive,
Oc1ccc(C(c2ccc(O)cc2)C(Cl)(Cl)Cl)cc1,inactive,
CCC(O)=C1C(=O)CC(C(=O)O)CC1=O (stereo not drawn),inactive,
CCOC(=O)C(C)Oc1ccc(Oc2cnc3cc(Cl)ccc3n2)cc1 (stereo not drawn),inactive,
c1ccc(Nc2ccccc2)cc1,inactive,
CC(C)(c1ccc(O)cc1)c1ccc(O)cc1,inactive,
COC(=O)c1ccccc1C(=O)O,inactive,
CCCOC(=O)c1ccc(C(=O)OCCC)nc1,inactive,
Cc1nn(C)c(Oc2ccccc2)c1C=NOCc1ccc(C(=O)OC(C)(C)C)cc1,,36.8 µM (active)
CCNc1nc(N)nc(Cl)n1,inactive,
COC(=O)c1ccc(I)cc1S(=O)(=O)NC(=O)Nc1nc(C)nc(OC)n1,inactive,
CCC(C)OC(=O)N1CCCCC1CCO (stereo not drawn),inactive,
CCCN(CCC)C(=O)SCC,inactive,
CCOC(=O)[C@H](C)Oc1ccc(Oc2nc3ccc(Cl)cc3o2)cc1,inactive,
COCCO,inactive,
N#CSCSc1nc2ccccc2s1,inactive,
C#CCOC(=O)[C@@H](C)Oc1ccc(Oc2ncc(Cl)cc2F)cc1,inactive,
